# Pf growth 48h: Primary qHTS for delayed death inhibitors of the malarial parasite plastid, 48 hour incubation; actives 5.9% (n = 310,000); P. falciparum luciferase growth in erythrocytes, 48 h; Potency, µM (highest dose often 28.7 µM), without a hit: at the top dose activity change, negative = inhibition, most hits filed as inhibitors; note: potency is the fitted concentration of half-maximal effect; % is set by controls: 0 for no effect and ±100 for the full control effect
#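 Parasite viability was followed by luminescence of a genomically integrated firefly luciferase. Cultures held 0.1% parasitemia at 2% hematocrit (final), incubated under 5% CO2 at 37 C.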
# HCV inhibitor: qHTS Assay for Inhibitors of Hepatitis C Virus (HCV) | Huh7.5.1 HCVcc-Cre infection, luciferase reporter, 44 h | Potency, µM (series often up to 41.8 µM), without a hit: top-dose activity change, negative = inhibition, most hits filed as inhibitors | actives 3.4% (n = 340,000) | AID 651820, 2012; note: potency is the fitted concentration of half-maximal effect; % is set by controls: 0 for no effect and ±100 for the full control effect
#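 Antiviral activity was scored by luciferase reporter output from cells infected with HCVcc-Cre (~0.5 moi) in presence of compound, 44 h infection period, cells seeded 1,000/well 4 h prior.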
# Shiga inhibitor: A qHTS for Small Molecule Inhibitors of Shiga Toxin; Vero cells, Shiga toxin protein synthesis inhibition reporter; inhibition, % at 38.7 µM; actives 9.2% (n = 290,000); AID 2315, 2010; in the data active = inhibition mostly above about 28%, no sharp cut-off; inactive = mostly below about 43%; note: 0% is about no effect
# AMA1-RON2 inh: qHTS for Inhibitors of AMA1-RON; Towards Development of Antimalarial Drug Lead: Primary Screen | AID 720542, 2013 | Potency, µM (top dose mostly 58.2 µM), without a hit: at the top dose activity change, negative = inhibition, most hits filed as inhibitors | AlphaScreen AMA1-biotinylated RON2 peptide binding | actives 0.2% (n = 360,000) | Plasmodium falciparum AMA1 (3D7) - RON2 peptide interaction;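 note: potency is the fitted concentration of half-maximal effect; 0% = vehicle wells and -100% = peptide control; nearly all actives have a fitted effect of over 45% in size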
#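 AMA1 (3D7) with his tag at 25 nM final met compounds first, then biotinylated RON2 peptide at 25 nM; detection used donor plus acceptor beads, 10 µg/mL apiece, read by AlphaScreen after 30 min at room temperature.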
# CHX counter: Cycloheximide Counterscreen for Small Molecule Inhibitors of Shiga Toxin. cell reporter, cycloheximide protein synthesis inhibition counterscreen. max response, %. actives 12% (n = 300,000); in the data active = max response mostly above about 13%, no sharp cut-off; inactive = mostly below about 14%; note: read at 38.3 µM for the half of the compounds with a filed dose; 0% is about no effect
# Pf growth 96h: Primary qHTS for delayed death inhibitors of the malarial parasite plastid, 96 hour incubation; AID 504834, 2011; P. falciparum luciferase reporter growth, 96 h; Potency, µM (highest dose often 28.7 µM), without a hit: at the highest dose activity change, negative = inhibition, most hits filed as inhibitors; actives 6.9% (n = 320,000); note: potency is the fitted concentration of half-maximal effect; % is set by controls: 0 for no effect and ±100 for the full control effect
#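 P. falciparum expressing integrated firefly luciferase, in erythrocytes at 2% hematocrit, 0.05% parasitemia, incubated with compounds 96 h at 37 C, 5% CO2. Growth inhibition read as loss of luminescence; two-generation exposure targets delayed-death apicoplast inhibitors.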
# * hit, by the source's call; ? = inconclusive; . = no result shown; ! = not active in a repeat. Only some compounds are listed: those with a hit (about 21% of all), similar ones and a draw of the others. Unless noted, calls come from the whole dose curve; as a rule, active = well fitted curve in the direction sought with a large enough effect; inconclusive = small, poorly fitted or top-dose-only effect, or another doubt; inactive = no such curve, though single readings can be large; an effect the other way counts as inactive or inconclusive.
SMILES,Pf growth 48h,HCV inhibitor,Shiga inhibitor,AMA1-RON2 inh,CHX counter,Pf growth 96h
Cc1ccccc1N1C(=O)c2sc3nc4c(c(=O)n3c2C1=O)CCC4,?,2.9%,8.0,13.9%,-3.2,?
COc1ccc(Oc2coc3c(CN4CCOCC4)c(O)ccc3c2=O)cc1,.,2.0%,5.8,17.3%,11.1,2.94µM*
CC(NCCCSc1ccccc1)C(O)c1ccc(O)cc1 (centres undefined),.,.,.,-9.9%,.,.
CCn1c(-c2ccccc2)csc1=Nc1ccc(O)cc1,29.3%,0.8%,81.5*,-27.1%,47.9*,?
Cn1cc(CN2CCC(CO)(CCCc3ccccc3)CC2)c(-c2ccccc2)n1,-33.4%,-15.7%,-19.2,2.2%,0.2,-0.9%
CC1CCCN(CC(=O)Nc2ccc(S(=O)(=O)N3CCCC3)cc2)C1 (centres undefined),-18.6%,-21.8%,16.2,15.3%,-3.6,-10.7%
CCN(CC(=O)Nc1c(F)cccc1F)C(=O)CCSc1ccc(F)cc1,?,-0.2%,.,16.9%,.,-1.8%
CC(=O)N1c2ccccc2N=C(c2ccc(C(F)(F)F)cc2)C1C(=O)NC1CCCC1 (centres undefined),.,.,.,10.5%,.,.
Cc1ccc(OCC(=O)NNC(=O)c2cc3ccccc3o2)cc1C,28.6%,-4.2%,16.7,-11.8%,-3.7,11.7µM*
COc1ccc(/C=N\n2nnc3ccccc32)cc1,69.9%,?,-41.0,7.6%,27.8*,0.415µM*
CC1=C(C(=O)N(C(C)C)C(C)C)CC(CC(=O)NC2CCCC2)C(=O)N1Cc1ccc(C(C)(C)C)cc1 (centres undefined),.,.,.,0.0%,.,.
O=C(CN1CCN(CN2C(=O)NC3(CCCCCC3)C2=O)CC1)Nc1ccc(F)cc1,-20.0%,8.7%,.,5.9%,.,-5.7%
C=CCOc1ccc(/C=N\NC(N)=S)cc1,?,-9.5%,13.3,90.6%,-1.2,-18.3%
Cc1cccc(OCC(=O)Nc2ccc(NC(=O)c3ccco3)cc2)c1,-5.3%,-18.2%,-4.4,-3.7%,2.2,-0.2%
OCC[C@@H]1C[C@H](O)[C@@H](O)[C@]2(OCCc3cc(C(F)(F)F)ccc32)O1,.,.,.,7.8%,.,.
O=C(NCCc1ccccc1)c1ccc(Cl)nc1,387.8%,-0.7%,60.2*,3.0%,33.1*,-26.7%
COc1ccc(CN(C(=O)c2nsc(Cl)c2Cl)C(C(=O)NC2CCCC2)c2ccc(C)cc2)cc1 (centres undefined),?,?,-10.5,-7.5%,-2.2,10.4µM*
CCCCCN(C(=O)NC(=O)Nc1ccc(C)cc1C)S(C)(=O)=O,-1.8%,11.8%,23.5,3.5%,-4.5,10.7%
COc1ccc(/C=N/NC(=O)c2sc3nc(C)cc(C)c3c2N)cc1,-11.3%,-5.7%,20.3,-2.6%,7.6,21.3%
O=C(NCc1ccco1)C1CCN(c2nnc(-n3cccc3)s2)CC1,7.9%,-10.1%,16.3,-4.9%,15.6*,7.9%
CC(=O)Nc1cccc(C(=O)OCCCOc2ccc(F)cc2)c1,56.9%,?,57.8*,0.0%,32.1*,10.0%
CCCCC(=O)Nc1cccc(-c2cn3ccsc3n2)c1,106.4%,-18.5%,47.3*,31.5%,34.3*,?
Cc1cc(Oc2nc3c(C)cccn3c(=O)c2/C=C(\C#N)S(=O)(=O)c2ccccc2)ccc1Cl,?,3.2%,0.9,6.7%,-1.4,2.33µM*
COc1cccc(CNC(=O)c2ccc(C3SCCS3)cc2)c1,13.0%,-29.4%,31.8,-7.3%,26.4*,?
COc1ccc(C(=O)C2CCCN(S(=O)(=O)c3ccccc3F)C2)c(C)c1 (centres undefined),-17.8%,?,-3.7,47.5%,-1.4,?
Cc1ccc(S(=O)(=O)Oc2cccc(/C=N/n3cnnc3)c2)cc1,35.0%,-5.2%,21.4,-11.1%,9.9,101.4%

# Compound activity deposited in PubChem by National Center for Advancing Translational Sciences (NCATS).
